From PubChem BioAssay
Hits are enriched below; roughly 2.6% of the tested compounds scored in any of these assays.
FH mod: Identification of activators of human fumarate hydratase by quantitative high-throughput screening. Potency, µM (titrated, usually from 79.9 µM), for the others: at the top dose activity change, negative = inhibition, usual class: inhibitors. FH coupled MDH/diaphorase resazurin fluorescence, 15 min. actives 0.22% (n = 54,000). Fumarate hydratase, mitochondrial (Homo sapiens), P07954; also: potency is read from the fitted curve at half-maximal effect; % is scaled to controls: 0 for no effect and ±100 for the full control effect; the screen sought activators but most active calls are inhibition curves; nearly all actives have a fitted effect of over 45% in size
TSG101-PTAP inh: TSG101-PTAP interaction inhibition, HIV-1 budding; Q99816; Fluorescence polarization, FITC-PTAP peptide/Tsg101, 20 min; 44,000 tested, under 10 active; Potency, µM (titrated, usually from 115 µM), usual class: inhibitors; also: potency is read from the fitted curve at half-maximal effect; 0% is about no effect
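The Tsg101 binding domain, at 10 uM final, is mixed with compound and a FITC peptide bearing the PTAP motif (50 nM final). After 20 min at r.t., polarization is measured; actives defined by CRC class, efficacy cut-off 60% inhibition.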
DRV1 agonist: GPR32 (DRV1) agonism, beta-arrestin recruitment; AID 1346428; activation, % at 76.9 µM; O75388; CHO-K1 GPR32 beta-arrestin PathHunter luminescence, 90 min; zero percent set by DMSO-only wells; actives 2.5% (n = 48,000);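 active = activation of at least 60% and not above a set upper limit, about 1 call in 100 departs from these limits; inconclusive = activation of 40% to 60%, or above that upper limit; inactive = activation under 40%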; also: 0% is about no effect
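Cells are plated overnight, treated with compounds in DMSO for 90 minutes at 37 °C, and developed with PathHunter detection reagent for 1 hour before luminescence is read; signal reflects beta-arrestin binding to GPR32 in engineered CHO-K1 cells.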
GALC G270D act: enhancers of human galactocerebrosidase G270D mutant activity in cells. actives 0.1% (n = 45,000). AID 1159614. Potency, µM (highest dose often 57.5 µM), hits mostly activators. P54803. 145M-Twi-hGALC-G270D cells (Twitcher mouse brain line with human GALC G270D), HMU-beta-Gal fluorescence, 48 h; also: potency is read from the fitted curve at half-maximal effect; 0% is about no effect; nearly all actives have a fitted effect of over 65% in size
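Brain-derived Twitcher mouse 145M-Twi cells stably expressing human GALC-G270D or wild-type GALC, treated live, then residual GALC activity read by fluorescence of HMU-b-Gal substrate (0.1 mM final) in citrate-phosphate buffer pH 5.2 with sodium taurocholate. Signal increase indicates enhancement.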
B2AR arrestin ag: ADRB2 beta-arrestin recruitment; HTLA Tango cells, beta-arrestin recruitment, luciferase luminescence, 18 h; Potency, µM (top dose mostly 46.1 µM), actives largely listed as activators; 44,000 tested, under 10 active; P07550;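 also: potency is read from the fitted curve at half-maximal effect; 0% = DMSO and full agonism = EC100 isoproterenol or metaproterenol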
Target sequence (P07550 whole entry, looked up): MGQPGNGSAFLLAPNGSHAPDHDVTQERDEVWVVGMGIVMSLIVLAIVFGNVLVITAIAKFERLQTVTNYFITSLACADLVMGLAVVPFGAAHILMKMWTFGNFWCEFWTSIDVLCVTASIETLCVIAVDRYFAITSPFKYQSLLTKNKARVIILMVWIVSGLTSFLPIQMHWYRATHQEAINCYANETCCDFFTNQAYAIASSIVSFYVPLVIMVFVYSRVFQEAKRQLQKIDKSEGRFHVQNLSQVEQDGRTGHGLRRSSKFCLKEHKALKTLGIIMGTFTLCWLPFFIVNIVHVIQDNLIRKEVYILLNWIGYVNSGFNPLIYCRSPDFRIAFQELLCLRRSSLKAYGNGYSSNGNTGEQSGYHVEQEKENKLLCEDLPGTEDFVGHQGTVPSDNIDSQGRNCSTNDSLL
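Tango cell line, 1% FBS DMEM; cpd titration up to 46 microM; 18 hr, 37 degrees C, 5% CO2. Luciferin/ATP substrate mix added, 15 min RT, luminescence. %Activity, CRC fitting, curve-class categorization.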
GALK inhibitor: GALK (human) enzyme inhibition; P51570; recombinant GALK, Kinase-Glo ATP luminescence, 1 h; Potency, µM (series often up to 57.5 µM), for inactives: at the highest dose activity, negative = inhibition, actives largely listed as inhibitors; 44,000 tested, under 10 active; AID 1347072;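 also: plate controls were full GALK reaction for no effect and reaction lacking GALK for full effect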
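5 nM GALK with 35 µM ATP and 100 µM galactose in HEPES pH 8.0, MgCl2, NaCl, DTT, BSA; 1 h RT reaction, remaining ATP detected by Kinase-Glo Plus luminescence after 10 min; qHTS concentration series.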
Active calls of the source: *; i = inactive; ? = inconclusive; . = no result given; [ ] = remark or other dose. Unless noted, calls follow the shape of the dose curve; as a rule, active = well fitted curve in the direction sought with a large enough effect; inconclusive = small, poorly fitted or top-dose-only effect, or another doubt; inactive = no such curve, though single readings can be large; an effect the other way counts as inactive or inconclusive.

SMILES | FH mod | TSG101-PTAP inh | DRV1 agonist | GALC G270D act | B2AR arrestin ag | GALK inhibitor
Cc1ccc(CN2C(=O)SC(Nc3ccc(Cl)cc3)C2=O)cc1 (centres undefined) | 6% | i | 61* | i | i | 5%
COc1ccccc1S(=O)(=O)Cc1ccc(C(=O)NCc2ccc(Cl)cc2)o1 | -7% | i | 98* | i | i | 1%
O=C(CSc1nnc(-c2ccccc2Br)n1-c1ccccc1)c1ccc(F)cc1 | -16% | i | 60* | i | i | -1%
O=C(CC1C(=O)Nc2ccccc21)OC[C@H]1O[C@@H](OCCc2ccc(O)cc2)[C@H](O)[C@@H](O)[C@@H]1O (some centres undefined) | 0%[53.3 µM] | . | . | . | . | .
CCCn1c(=O)sc2cc(NC(=O)COc3ccc(Cl)cc3)ccc21 | -21% | i | 49 | i | i | -6%
CN1CCc2c(sc(NC(=O)CSc3ccc(F)cc3)c2-c2nc3ccccc3s2)C1 | 4% | ? | -23 | i | i | 0%
O=C(O[C@@H]1O[C@H](CO)[C@@H](O)[C@H](O)[C@H]1O)c1c(O)cc(O)cc1/C=C/c1ccccc1 | 0%[53.3 µM] | . | . | . | . | .
O=c1onc2cnc3ccccc3n12 | -10%[53.3 µM] | . | 68* | . | . | .
Cn1c(=O)c2c(nc(NCCc3ccccc3)n2Cc2ccc(Cl)cc2)n(C)c1=O | -25% | i | 73* | i | i | -2%
O=C(Nc1nc2ccc(F)cc2s1)c1nc(S(=O)(=O)Cc2ccccc2)ncc1Cl | 4% | i | 91* | i | i | 0%
Cc1oc(-c2ccc(C(=O)NCc3ccccc3)cc2)nc1CS(=O)(=O)c1ccccc1 | -2% | i | ? | i | i | -5%
Clc1ccc(Nc2nnc(Cc3ccncc3)c3ccccc23)cc1 | -3% | . | 72* | i | . | .
Ic1ccc(N2CCN(Cc3c[nH]c4ncccc34)CC2)cc1 | . | . | 76* | . | . | .
O=C(Nc1cccc(Cl)c1)C1CCN(S(=O)(=O)Cc2ccccc2)CC1 | . | i | 115* | . | i | -12%
O=C(Nc1onc2c1CCCC2)c1ccccc1 | -21% | i | 24 | i | i | 4%
O=C(NCc1ccco1)c1c[nH]c2ccc(S(=O)(=O)Nc3ccc(F)cc3F)cc2c1=O | ? | i | 63* | i | i | 0%
COCCCNC(=O)Cn1c(=O)n(Cc2ccc(C(=O)NCc3ccc(C)cc3)cc2)c(=O)c2ccccc21 | -8% | i | 98* | i | i | 1%
CC(NC(=O)CC(=O)O)c1nc2ccccc2c(=O)[nH]1 (centres undefined) | -2% | . | . | . | . | .
Cc1ccc(Cn2cc(C(=O)c3ccc(C)cc3)c(=O)c3ccc(C)nc32)cc1 | -22% | i | 0 | i | ? | 0%
COc1ccc(CCNC(=O)c2c[nH]n3c(=O)c(Cc4ccccc4Cl)c(C)nc23)cc1OC | 18µM* | i | 22 | i | i | -17%
CCOc1ccccc1CNC(=O)Cn1nc(N2CCN(c3ccccc3)CC2)ccc1=O | ? | i | 61* | i | i | 1%
Cc1nc2c(C(=O)NCCc3ccc(Cl)cc3)c[nH]n2c(=O)c1Cc1ccccc1F | ? | i | 24 | i | i | 5%
O=C(Nc1ccccc1C(F)(F)F)C1CCN(c2nnc(-n3cccc3)s2)CC1 | -18% | i | -7 | i | i | 1%
CC1(C)NC2N(C1=O)c1ccccc1C2(O)CC(C(=O)O)n1cnc2ccccc2c1=O (centres undefined) | 6%[53.3 µM] | . | . | . | . | .
CC(OC1OCCN(Cc2n[nH]c(=O)[nH]2)C1c1ccc(F)cc1)c1cc(C(F)(F)F)cc(C(F)(F)F)c1 (centres undefined) | -17% | . | . | . | . | .
SMILES | FH mod | TSG101-PTAP inh | DRV1 agonist | GALC G270D act | B2AR arrestin ag | GALK inhibitor
CC(=O)Nc1ccc(S(=O)(=O)NCC2CCC(C(=O)NCc3ccccc3)CC2)cc1 (centres undefined) | 13% | i | 99* | i | i | -1%
COc1ccc(Cn2c(C(=O)O)c(CNCc3ccc(C)o3)c3ccc(OC)cc32)cc1 | -15% | i | 75* | i | i | 1%
Cc1cc(C)n2nc(SCC(=O)Nc3ccccc3)nc2n1 | -13% | i | 5 | i | i | 4%
Cn1c(=O)cc(N2CCCC(N)C2)n(Cc2cc(F)ccc2C#N)c1=O (centres undefined) | -1% | . | . | . | . | .
CCOC(=O)c1noc2ncn(CC(=O)Nc3cccc(C(F)(F)F)c3)c(=O)c12 | -2% | i | 65* | i | i | 2%
O=C(Nc1cccc(C(F)(F)F)c1)c1cccc(C(=O)Nc2cccc(C(F)(F)F)c2)c1 | 11% | i | ? | i | i | 1%
CCCc1cc(=O)[nH]c(Nc2cc(Cl)cc(Cl)c2)n1 | . | i | 99* | . | i | 9%
Cc1cccc(NC(=O)CSc2nc3ccc(NC(=O)c4cccs4)cc3s2)c1 | -1% | i | 64* | i | i | 1%
COC(=O)c1ccccc1NC(=O)Cn1nnc(-c2ccc(OC)cc2)n1 | -6% | i | -1 | i | i | 2%
Cc1cccc(NC(=O)c2ccc(-c3ccccc3)s2)c1 | 8% | i | -9 | i | i | -1%
O=C(NCCN1CCN(c2cccc3c2OCCO3)CC1)c1ccc(F)cc1 | 3% | . | . | . | . | .
COc1cccc(-c2cc(C(=O)NCc3ccccc3)no2)c1 | . | i | 34 | . | i | 4%
Cc1ccc(NC(=O)CSc2nc(-c3ccco3)cc(C(F)(F)F)n2)c(C)c1 | -1% | i | -18 | i | i | 6%
CCOc1ccc(CCNC(=O)c2ccc(-c3nc(CSc4ccc(C)cc4)c(C)o3)cc2)cc1 | 23% | i | -8 | i | i | -2%
Cc1ccc(-n2ncc3c(NCC(C)C)ncnc32)c(C)c1 | 2% | i | 62* | i | i | -1%
CCC(=O)N1c2ccccc2CC1C(=O)NCCN1CCN(c2cc(Cl)ccc2C)CC1 (centres undefined) | -4% | i | 69* | i | i | 0%
CCOC(=O)c1ccc(Nc2nc3ccccc3nc2NS(=O)(=O)c2ccc(Cl)cc2)cc1 | -22% | i | ? | i | i | -1%
CCCC(O)c1nc2ccccc2n1CCCOc1ccc(Cl)cc1 (centres undefined) | -5% | i | 68* | i | i | 1%
COc1cc(CN2CCc3nc(Nc4ccc5c(c4)OCCO5)ncc3C2)cc(OC)c1OC | 0% | i | 97* | i | i | 2%
